15 compounds from PubChem BioAssay (NCI) can be followed below.

Among the test systems are T-47D breast; BT-549 breast; MDA-MB-435 melanoma; SW-620 colon; MCF7 breast; HCT-116 colon; HCC-2998 colon; KM12 colon.
Holding throughout (assay): NCI-60 one-dose screen, 48 h (100 = growth as untreated, 0 = no growth, -100 = all killed)
Conditions in all cases: 10 µM unless noted

The panel holds about 83,000 compounds, 20% with a hit somewhere; the sample as a whole holds those more often.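 Each cell line was grown in a 96-well plate and treated with one concentration of compound for 48 hours. Values below 10 were considered active.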 Values without a mark were called inactive. Activity calls are given as the source filed them.

Take `O=c1c(/C=C/c2c(O)ccc3ccccc23)nnc2sc(-c3cccc([N+](=O)[O-])c3)nn12`: the growth with T-47D breast is 33.6%; with BT-549 breast, 65.1%; with MDA-MB-435 melanoma, 47.5%; in the test on SW-620 colon it was 32.5%; in the test with MCF7 breast, 27.4%; in the test on HCT-116 colon it was 10.5%. Further, the results for the growth in the test on HCC-2998 colon and in the test on KM12 colon were 60.9% and 37.2%, respectively.
On to `COc1cc(C2CC(c3cccc(Nc4ccncc4)c3)=Nc3c(N)ncnc3N2)cc(OC)c1OC` (stereo not given), for which the growth is 62.2% in the test on T-47D breast; 113% with BT-549 breast; 69.7% in the test with MDA-MB-435 melanoma; 90.6% with SW-620 colon; 57.6% in the test on MCF7 breast; 87.9% in the test on HCT-116 colon. The growth is 95.4% in the test with HCC-2998 colon and 69% in the test with KM12 colon.
In the case of `CCOC(=O)c1ccc2c(c1)[n+](=O)c(C(C)=O)c(C(F)(F)F)n2[O-]`, the growth was -26.1% (active) in the test with T-47D breast; -44.9% (active) in the test on BT-549 breast; 2.85% (active) with MDA-MB-435 melanoma; -0.801% (active) in the test on SW-620 colon; -6.41% (active) with MCF7 breast; -38.9% (active) in the test on HCT-116 colon. Moreover, the growth with HCC-2998 colon was -17.1% (active); in the test with KM12 colon it was -85.5% (active).
As for `C=CC(=O)Nc1ccc2ncnc(Nc3cccc(NS(=O)(=O)CCC)c3Cl)c2c1`, the growth in the test with T-47D breast is 24.5%; in the test on BT-549 breast, 35.7%; in the test with MDA-MB-435 melanoma it was 26.2%; with SW-620 colon it was 74.4%; with MCF7 breast, 56.2%; in the test with HCT-116 colon, 67.9%. Also, the growth in the test with HCC-2998 colon is 93.3%; in the test with KM12 colon, 78.4%.
On to `FC(F)(F)c1cc(N2CCCCC2)nc(NCCCNc2ccnc3cc(Cl)ccc23)n1`, for which the growth with T-47D breast was 37.7%; with BT-549 breast, 61.2%; in the test with MDA-MB-435 melanoma it was 76%; with SW-620 colon, 94.3%; in the test on MCF7 breast, 43.7%; in the test on HCT-116 colon, 39.3%. The figures for the growth in the test with HCC-2998 colon and in the test on KM12 colon were 37.5% and 64.7%, respectively.
As for `CC/C(=C(/c1ccc(Cl)cc1)c1ccc(OCCCN(C)C)cc1)c1ccc(OC)cc1`, the growth with T-47D breast is 51.1%; in the test with BT-549 breast, 86.1%; in the test with MDA-MB-435 melanoma, 64.7%; in the test with SW-620 colon, 4.55% (active); in the test with MCF7 breast it was 9.13% (active); in the test on HCT-116 colon it was 46.6%. In addition, the growth was 16.8% in the test on HCC-2998 colon and 31.7% in the test on KM12 colon.
For the compound `N#C/C(=C/C=C/c1ccccc1)S(=O)c1ccccc1` (stereo not given), the growth in the test on T-47D breast was -20.1% (active); with BT-549 breast, -77.9% (active); in the test with MDA-MB-435 melanoma, -29.8% (active); with SW-620 colon, -40.4% (active); with MCF7 breast it was -40.2% (active); in the test on HCT-116 colon it was -89.6% (active). The growth is -88.9% (active) in the test with HCC-2998 colon and -42.4% (active) in the test on KM12 colon.
For the compound `O=C1C2C(c3cccs3)C=C(c3ccc(Cl)cc3)N2C(=S)N1c1ccccc1` (stereo not given), the growth in the test with T-47D breast is 100%; in the test with BT-549 breast, 92.4%; in the test on MDA-MB-435 melanoma, 110%; in the test on SW-620 colon, 102%; in the test with MCF7 breast, 90.9%; in the test on HCT-116 colon, 101%. Also, the growth with HCC-2998 colon is 111%; in the test with KM12 colon, 104%.
Consider `COc1cc2cc(Oc3ccc(NC(=O)Nc4ccc(Cl)c(Cl)c4)cc3)c(C)nc2cc1OCCN1CCCCC1`, for which the growth in the test with T-47D breast was 85.9%; in the test on BT-549 breast, 88.1%; in the test on MDA-MB-435 melanoma, 74.2%; with SW-620 colon it was 14.4%; in the test on MCF7 breast, 55.9%; with HCT-116 colon it was 91.3%. The growth was 104% in the test with HCC-2998 colon and 63.3% with KM12 colon.
Regarding `COc1cc(OCc2cccc(-c3ccc4c(c3)OCCO4)c2C)cc(OC)c1C=O`, the growth is 10.1% with T-47D breast; 56.6% with BT-549 breast; 52.9% in the test on MDA-MB-435 melanoma; 70.2% with SW-620 colon; 22.6% in the test with MCF7 breast; 44.1% with HCT-116 colon. In addition, the results for the growth in the test with HCC-2998 colon and with KM12 colon were 70.3% and 78.9%, respectively.
Regarding `CCCCC#Cc1c(I)n(C2OC(CO[Si](C)(C)C(C)(C)C)C3OC(C)(C)OC32)c(=O)[nH]c1=O` (stereo not given), the growth in the test on T-47D breast is 12.3%; in the test with BT-549 breast, 99.2%; in the test with MDA-MB-435 melanoma it was 82.9%; with SW-620 colon, 47.6%; in the test on MCF7 breast, 62.4%; in the test with HCT-116 colon, 50.2%. For the same compound, the figures for the growth with HCC-2998 colon and in the test with KM12 colon were -19.8% (active) and 109%, respectively.
Regarding `CCNCCNc1c(C)c(-c2ccc(C(F)(F)F)cc2)c(C#N)c2nc3ccccc3n12`, the growth in the test with T-47D breast is 82.6%; in the test on BT-549 breast, 75.5%; in the test with MDA-MB-435 melanoma, 65.2%; with SW-620 colon it was 93.6%; with MCF7 breast it was 76.2%; with HCT-116 colon it was 93.4%. Moreover, the growth was 99.4% with HCC-2998 colon and 97% with KM12 colon.
With `COc1ccc(Nc2nc(Nc3cc(C)[nH]n3)c3cc(OC)c(OC)cc3n2)cc1`, the growth in the test on T-47D breast was -52.1% [20 µM] (active); with BT-549 breast, -87.5% [20 µM] (active); in the test with MDA-MB-435 melanoma, -97.5% [20 µM] (active); with SW-620 colon it was -74.4% [20 µM] (active); in the test on MCF7 breast, -71.4% [20 µM] (active); in the test on HCT-116 colon, -54.4% [20 µM] (active). The values for the growth in the test with HCC-2998 colon and in the test with KM12 colon were -73.3% [20 µM] (active) and -74% [20 µM] (active), respectively.
As for `Oc1cccc(-c2nc(-c3n[nH]c(=S)n3-c3ccccc3)cc3c2[nH]c2ccccc23)c1`, the growth with T-47D breast was 47.7%; in the test with BT-549 breast, -15.9% (active); in the test with MDA-MB-435 melanoma, 3.44% (active); with SW-620 colon, 20%; in the test with MCF7 breast it was 17.8%; in the test on HCT-116 colon it was 10.6%. The growth in the test with HCC-2998 colon was -15.2% (active); in the test on KM12 colon, 13%.
Take `CC(C)(C)n1cc(-c2ccnc(NCCNS(=O)(=O)c3ccc(C(F)(F)F)cc3)c2)c(-c2ccccc2)n1`: the growth is 62.5% with T-47D breast; 93.7% with BT-549 breast; 100% with MDA-MB-435 melanoma; 99.2% in the test on SW-620 colon; 63% in the test with MCF7 breast; 58.9% in the test with HCT-116 colon. The growth was 111% in the test on HCC-2998 colon and 96.7% in the test with KM12 colon.
